Experimental data from PubChem BioAssay AID720650 (Broad Institute, 2013).
The source made the active and inactive calls. No rule for the calls is given here.

experiment: Biochemical counterscreen for C difficile toxins, absence of UDPG, inhibitor dose response (AID 720650); conditions: series mostly up to 19.5 µM

Compound | AC50
CCOC(=O)c1ccc(-n2c(CCC(=O)O)ccc2-c2ccc(F)cc2)cc1 | inactive
CNC(=O)C[C@@H]1CC[C@@H]2[C@H](COc3ccc(NS(=O)(=O)c4ccccc4C)cc3C(=O)N2C)O1 | inactive
COCCNc1cc(N)c([N+](=O)[O-])cc1[N+](=O)[O-] | inactive
COc1ccc(-c2ccc3c(c2)[C@H]2[C@H](CCN2C(=O)Cc2cccnc2)[C@@H](CO)N3C)cc1 | 14.7 µM (active)
CC(C)NC(=O)N1CC[C@@H]2[C@H]1c1cc(-c3ccc(F)cc3)ccc1N(C)[C@H]2CO | 6.96 µM (active)
O=c1[nH]c(/C=C\c2ccc(O)c(Cl)c2)nc(O)c1[N+](=O)[O-] | 20 µM (active)
CNC(C(=O)c1ccccc1)C(OC)c1cccc([N+](=O)[O-])c1 (stereo not given) | inactive
CCOC(=O)/C(=N/Nc1ccc(Br)cc1)N1CC(C)OC(C)C1 (stereo not given) | 0.615 µM (active)
COC(=O)C(Cc1ccccc1)NC(=O)CSc1nc(C)cc(=O)[nH]1 (stereo not given) | inactive
CC(=O)N1CCN(c2ccc(S(C)(=O)=O)cc2[N+](=O)[O-])CC1 | inactive
Cc1ccc(C2=NS(=O)(=O)N(C)C(C(=O)NCc3ccc4c(c3)OCO4)=C2)cc1 | inactive
COc1cccc(C(=O)C2CCCN(Cc3ccc(F)cc3)C2)c1 (stereo not given) | inactive
Nc1cc(N)cc(C(=O)OCC(=O)Nc2cc(S(=O)(=O)N3CCCCC3)ccc2Cl)c1 | inactive
CCOC(CCNC(=O)c1cn(CCOC)c(=O)c2c1c1ccccc1n2C)OCC | inactive
CCC(=O)Nc1ccc2c(c1)OC[C@H](C)N(C(=O)NC(C)C)C[C@H](C)[C@H](OC)CN(C)C2=O | inactive
